60 compounds from ChEMBL document CHEMBL1157539, “Thousands of chemical starting points for antimalarial lead identification” (Nature, 2010) can be followed below.

Molecules are shown by their SMILES.

Holding throughout (assay type): functional
In test [1] the test system is Plasmodium falciparum. In words: GSK_TCMDC: Inhibition of Plasmodium falciparum 3D7 in whole red blood cells, using parasite LDH activity as an index of growth. Test compounds present at 2uM.
The test system of test [2] is Plasmodium falciparum. In words: GSK_TCMDC: Inhibition of Plasmodium falciparum Dd2 in whole red blood cells, using parasite LDH activity as an index of growth. Test compounds present at 2uM.
The subject of test [3] is HepG2. The test is described as follows: GSK_TCMDC: Percent inhibition of human HepG2 cell line. Test compounds present at 10uM.

For orientation: Inhibition means the change of the read-out against control, counted positive when it falls. Low values mean little suppression, high ones strong suppression. For the compound `Cc1cc(N[C@@H](CC(C)C)C(=O)NCc2cccc(F)c2)nc(NCC2CCCCC2)n1.O=C(O)C(F)(F)F`, the Inhibition amounted to 99% in test [1], 70% in test [2] and 3% in test [3].
In the case of `O=C(O)C(F)(F)F.c1cc(CN2CCC(CCN3CCCCC3)CC2)cc(-c2cccc(-c3nc4ccccc4[nH]3)c2)c1`, the Inhibition turned out to be 100% in test [1], 100% in test [2] and 95% in test [3].
As to `Cc1noc(-c2cccs2)c1C(=O)NCCc1cccc(Cl)c1`, the Inhibition is on record as 97% in test [1], 95% in test [2] and 0% in test [3].
As for `Cc1ccccc1C1CCN(C2CCC(NC(=O)C3=Cc4ccccc4OC3)CC2)CC1` (stereo not given), the Inhibition in test [1] was 91%; in test [2] it was 15%; in test [3], 26%.
As to `Cc1cc(-c2ccc3c(c2)CCN(CCCOc2ccc4c(c2)CCN4C(=O)/C=C/c2ccccc2Cl)CC3)no1`, the Inhibition in test [1] is 88%; in test [2], 50%; in test [3] it was 52%.
For `COC(=O)c1cc(NC(=O)Nc2ccc(Cn3ncc(N4CCCNCC4)c(Cl)c3=O)cc2)cc(C(=O)OC)c1.O=C(O)C(F)(F)F` the same measures were 96%, 90% and 0%.
For `CN(CCCN(C)c1cc(NC(=O)c2ccc(F)cc2)ccn1)Cc1cccc(F)c1.O=C(O)C(F)(F)F` the same measures were 83%, 60% and 0%.
For `CC(C)C[C@@H](C(=O)N[C@@H](CCCCNC(=O)OCc1ccccc1)C(=O)Nc1nccs1)[C@H](C)N(O)C=O` the same measures were 99%, 98% and 0%.
With `C=C(C)Cn1cc(C2CCN(CCCCNC(=O)c3sc(-c4ccc(Cl)cc4Cl)nc3CO)CC2)c2ccccc21`, the figures for the Inhibition in test [1], in test [2] and in test [3] were 82%, 19% and 22%, respectively.
Take `NCc1ccc(CNCc2cccc(-c3cccc(-c4nc5cc(F)ccc5[nH]4)c3)c2)cc1.O=C(O)C(F)(F)F`: the Inhibition in test [1] is listed as 100%; in test [2], 34%; in test [3] it was 15%.
As to `COc1cc(CN2CCC(C(=O)Nc3ccc(-c4cccc(C)c4)cc3)CC2)ccc1O`, the Inhibition in test [1] is 100%; in test [2], 85%; in test [3], 25%.
In the case of `COc1cc2nc(N(C)C)nc(Nc3ccc4c(cnn4Cc4ccccc4)c3)c2cc1OC`, the Inhibition in test [1] stood at 100%; in test [2], 100%; in test [3], 90%.
As to `COc1ccc(-c2ccc3c(-c4ccc(F)cc4)cnc(N)c3c2)cn1`, the Inhibition in test [1] is recorded as 99%; in test [2] it was 86%; in test [3], 4%.
Regarding `Cl.Nc1c2c(nc3ccc(NC(=O)CCCc4ccccc4)cc13)CCCC2`, the Inhibition in test [1] is reported as 100%; in test [2], 42%; in test [3] it was 73%.
As for `CS(=O)(=O)Nc1cccc(-c2cnc3[nH]cc(-c4ccc(CN)cc4)c3c2)c1`, the Inhibition in test [1] is listed as 98%; in test [2] it was 95%; in test [3] it was 27%.
As to `O=C(Nc1ccc(N2CCNCC2)nc1)c1oc(-c2ccccc2)nc1C(F)(F)F`, the Inhibition in test [1] came out at 100%; in test [2], 62%; in test [3], 7%.
On to `CN(C)C(C)(C)CN(Cc1ccc(-c2ccc(C(F)(F)F)cc2)cc1)C(=O)Cn1c(CCc2cccc(F)c2F)nc(=O)c2ccccc21.O=C(O)C(O)C(O)C(=O)O`, for which the Inhibition in test [1] is listed as 95%; in test [2], 67%; in test [3], 64%.
For `Cc1cc(N2CCC(NS(=O)(=O)c3ccc(F)cc3)CC2)nc(Nc2cccc(C#N)c2)n1.O=C(O)C(F)(F)F` the same measures were 97%, 65% and 20%.
For `C[C@H]1CN(Cc2cccc(-c3cc(CNC(=O)c4cccc(CN5CCN(C/C=C/c6ccccc6)CC5)c4)ccc3F)c2)CCN1.O=C(O)C(F)(F)F` the same measures were 98%, 46% and 98%.
For `Cc1c2ccc(N(C)c3ccnc(Nc4ccc5c(c4)nc(NC(C)C)n5C)n3)cc2nn1C.Cl`, the Inhibition is 100% in test [1], 100% in test [2] and 2% in test [3].
Regarding `CCC(=Cc1cccc([N+](=O)[O-])c1)C(=O)NCC1CCN(c2nc3cc(OC)c(OC)cc3c(=N)[nH]2)CC1.Cl`, the Inhibition in test [1] is on record as 100%; in test [2], 62%; in test [3], 25%.
For `CCCCCCC1(C)N=C(N)N=C(N)C1c1ccc(Cl)c(Cl)c1.Cl` (stereo not given), the Inhibition in test [1] was found to be 94%; in test [2], 43%; in test [3] it was 18%.
On to `CC(C)Cc1cn(-c2nc(-c3nc4ccccc4[nH]3)cs2)c2ccncc12.Cl`, for which the Inhibition stood at 100% in test [1], 99% in test [2] and 34% in test [3].
On to `Cc1cc(=O)[nH]c(-n2nc(C)cc2NC(=O)CC(c2ccccc2)c2ccccc2)n1`, for which the Inhibition in test [1] is listed as 90%; in test [2], 62%; in test [3], 42%.
For `Cc1ccc(C(=O)Nc2cccc(CN3CCCN(Cc4ccc(O)cc4)CC3)c2)s1.O=C(O)C(F)(F)F` the same measures were 90%, 23% and 17%.
For `O=C(Nc1cccc(-c2cccc(-c3nc4ccccc4[nH]3)c2)c1)c1ccoc1` the same measures were 85%, 36% and 19%.
As to `CC(=O)Nc1ccc(C(=O)Nc2cccc(-c3ccc(-c4nc5ccccc5[nH]4)s3)c2)cn1`, the figures for the Inhibition in test [1], in test [2] and in test [3] were 100%, 91% and 9%, respectively.
Consider `CCC(CN1C(=O)C(c2ccccc2)(c2ccccc2)N=C1N)c1ccccc1.O=CO` (stereo not given), for which the Inhibition in test [1] is given as 98%; in test [2], 98%; in test [3], 11%.
As for `Cc1ccc2c(=NN=Cc3ccc(Cl)cc3)cc(C)[nH]c2c1`, the Inhibition in test [1] is given as 100%; in test [2], 34%; in test [3] it was 0%.
In the case of `O=C(Nc1cccc(-c2ccc(-c3nc4cc(C(F)(F)F)ccc4[nH]3)s2)c1)c1ccncc1`, the Inhibition in test [1] is recorded as 99%; in test [2], 46%; in test [3], 79%.
For `COCC(C)n1c(C)cc(C(=O)CSc2nnc(Nc3ccccc3)s2)c1C` (stereo not given) the same measures were 97%, 98% and 0%.
For `CCNc1cc(C(=O)N[C@@H](Cc2ccccc2)[C@H](O)CNC2CCC(F)(F)CC2)c(F)c(N2CCCCS2(=O)=O)c1.O=CO`, the Inhibition in test [1] was 100%; in test [2] it was 97%; in test [3], 0%.
With `COCCNC(=O)c1ccc(OC2CCN(Cc3ccc(F)c(F)c3)CC2)c(Cl)c1`, the Inhibition in test [1] is recorded as 88%; in test [2] it was 73%; in test [3], 8%.
Turning to `Cc1ccc(CNC(=O)[C@H](CCCN)Nc2nc(Nc3ccccc3)ncc2C)cc1.O=C(O)C(F)(F)F`, the Inhibition in test [1] was found to be 97%; in test [2], 0%; in test [3], 0%.
In the case of `Nc1c2c(nc3ccc(NC(=O)c4ccccc4)cc13)CCCC2`, the Inhibition in test [1] is given as 99%; in test [2], 8%; in test [3] it was 0%.
In the case of `CC(C)(C)c1ccc(O)c(CNC2CCCCC2)c1.Cl`, the Inhibition in test [1] came out at 100%; in test [2], 98%; in test [3], 5%.
With `C=CCn1cc(C2CCN(CCCCNC(=O)c3sc(-c4ccc(C(F)(F)F)cc4)nc3CO)CC2)c2cc(OC)ccc21`, the values for the Inhibition in test [1], in test [2] and in test [3] were 91%, 4% and 40%, respectively.
For `COc1cccc(C(=O)C2CC2CN(C)CCC(O)c2ccc(Cl)c(Cl)c2)c1` (stereo not given) the same measures were 99%, 95% and 17%.
Regarding `Cc1cccc2nc(-c3ccc(-c4cccc(NC(=O)CCc5c[nH]cn5)c4)cc3)[nH]c12`, the Inhibition in test [1] is given as 100%; in test [2], 14%; in test [3], 13%.
Regarding `COc1ccc(-c2cc(-c3nc4cc(CN)ccc4[nH]3)c(=O)n(C)c2)cc1OC`, the Inhibition in test [1] worked out at 85%; in test [2], 56%; in test [3], 0%.
For `Cc1cc(N2CCN(CC3CCN(C)CC3)CC2)nc(Nc2ccc(Br)cc2)n1` the same measures were 100%, 100% and 31%.
For `O=C(NC(NC(=S)Nc1ccc([N+](=O)[O-])cc1)C(Cl)(Cl)Cl)c1cccc(Cl)c1` (stereo not given) the same measures were 97%, 100% and 24%.
Consider `CS(=O)(=O)CCNCc1cccc(-c2cc3c(Nc4ccc5c(cnn5Cc5ccccc5)c4)ncnc3s2)c1.O=C(O)C(F)(F)F`, for which the Inhibition came out at 100% in test [1], 100% in test [2] and 36% in test [3].
In the case of `COc1ccc2c(NN=Cc3ccc(F)cc3)ccnc2c1`, the Inhibition in test [1] is given as 100%; in test [2], 99%; in test [3], 14%.
`Cl.N=c1n(Cc2ccccc2)c2ccccc2n1CC(O)c1ccc(Cl)c(Cl)c1` (stereo not given): the results for the Inhibition in test [1], in test [2] and in test [3] were 95%, 98% and 40%, respectively.
For `COc1cc(Cc2cnc(N)nc2N)ccc1OCc1ccc(NC(C)=O)cc1` the same measures were 98%, 0% and 9%.
As for `COc1ccc2nccc([C@@H](O)CN3CCC(NCc4nc5c(OCc6ccccc6)cccc5[nH]4)CC3)c2c1.O=C(O)C(=O)O`, the Inhibition is 100% in test [1], 34% in test [2] and 6% in test [3].
For `O=C(/C=C/c1ccc(Cl)c(Cl)c1)NCCCCN1CCC(c2c[nH]c3ccccc23)CC1`, the Inhibition is reported as 91% in test [1], 11% in test [2] and 57% in test [3].
For `O=C(c1cc(C(=O)Nc2ccccc2F)c(=O)n(-c2ccccc2F)c1)c1cc(Cl)ccc1O` the same measures were 98%, 80% and 2%.
`COc1cc(Cl)c(C)cc1N(Cc1ccccc1-c1ccccc1)S(=O)(=O)c1ccc(C(F)(F)F)cc1`: the figures for the Inhibition in test [1], in test [2] and in test [3] were 90%, 62% and 23%, respectively.
Take `Cc1nc(NC2=NCN(CCCN3CCOCC3)CN2)nc2c(C)cccc12`: the Inhibition is 89% in test [1], 62% in test [2] and 17% in test [3].
As for `O=C(O)C(F)(F)F.OCC1CCN(Cc2ccc(-c3ccc(-c4nc5cc(C(F)(F)F)ccc5[nH]4)cc3)cc2)CC1`, the Inhibition in test [1] was found to be 100%; in test [2], 91%; in test [3] it was 17%.
Take `CCOc1ccccc1C1CCN(CCCCNC(=O)c2ccc(NC(=O)c3ccc(Cl)cc3)cc2)CC1`: the Inhibition was found to be 95% in test [1], 27% in test [2] and 13% in test [3].
For `O=C(Nc1cccc(CN2CCCN(Cc3cccc(O)c3)CC2)c1)c1ccc2ccccc2c1.O=C(O)C(F)(F)F` the same measures were 97%, 42% and 21%.
Take `O=C(NCCc1ccccc1)N(Cc1ccccc1-c1cccc(CNCCc2ccccc2)c1)C1CCN(Cc2ccccc2)CC1.O=C(O)C(F)(F)F`: the results for the Inhibition in test [1], in test [2] and in test [3] were 100%, 88% and 100%, respectively.
`CC(=O)Nc1nc(C(=O)Nc2ccc(-c3ccc(-c4nc5cc(F)ccc5[nH]4)cc3)cc2)cs1`: the results for the Inhibition in test [1], in test [2] and in test [3] were 100%, 33% and 17%, respectively.
For the compound `COc1cc2c(cc1OC)C(c1ccc(Br)cc1)CN(C)CC2.Cl` (stereo not given), the figures for the Inhibition in test [1], in test [2] and in test [3] were 86%, 0% and 8%, respectively.
With `COc1ccc(C(=C(C)CC(C)C(=O)O)c2ccccc2)cc1` (stereo not given), the Inhibition turned out to be 95% in test [1], 0% in test [2] and 6% in test [3].
On to `CN1CCN(CC(=O)Nc2ccc(-c3cccc(-c4nc5cc(C(F)(F)F)ccc5[nH]4)c3)cc2)CC1`, for which the Inhibition is given as 100% in test [1], 93% in test [2] and 45% in test [3].
Turning to `CN1CCN(CCCN(C(=O)Nc2cc(C(F)(F)F)cc(C(F)(F)F)c2)c2ccccc2Cc2ccccc2)CC1`, the Inhibition in test [1] stood at 89%; in test [2], 92%; in test [3], 35%.
